Experimental data from article PMC5540273 (PLoS ONE, 2017).

How the values were obtained:
Conditions in all cases: concentration: 1 μM, replicates: in singlicate; n = 1
[1] = system: DYRK1B
[2] = system: DYRK2
[3] = system: EGFR
[4] = system: EIF2AK1
[5] = system: EPHA1
[6] = system: EPHA2
[7] = system: EPHA3
[8] = system: EPHA4
[9] = system: EPHA5
[10] = system: EPHA6
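Further: KINOMEscan kinase panel screen.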

SMILES	%Inh [1] [%]	%Inh [2] [%]	%Inh [3] [%]	%Inh [4] [%]	%Inh [5] [%]	%Inh [6] [%]	%Inh [7] [%]	%Inh [8] [%]	%Inh [9] [%]	%Inh [10] [%]
Cc1ccc(C)c(NC(=O)Nc2ccc(C)c(-c3ccc(C(=O)Nc4ccncc4)cc3)c2)c1 [GSK1398473]	25	10	35	0	0	19	0	29	15	16
COc1cccc(C2=C(Nc3cccc(O)c3)C(=O)NC2=O)c1 [SB-390771]	24	9	41	3	0	29	0	27	0	24
Cc1cccc(Nc2nc(NCCN)ncc2C(N)=O)c1 [GSK1292139]	27	33	15	0	14	0	64	0	0	0
CC(C)(C)c1ccc(C(=O)Nc2cn3cc(-n4ccnc4)ccc3n2)cc1	94.8	67	9	0	0	0	16	0	0	12
Cc1ccccc1CC(=O)N1CCc2cc(-c3cn(C)c4ncnc(N)c34)ccc21 [GSK2603346]	4	4	22	90.1	13	5	0	0	0	10
Nc1cccc(-c2ccc3c(N)n[nH]c3c2)c1 [GSK2193613]	0	74	0	0	9	5	15	0	0	3
CN(c1ccc(NC(=O)Nc2cccc(Cl)c2)cc1)c1ccnc(N)n1.Cl [GW830707]	14	14	10	0	8	18	15	17	33	48
CS(=O)(=O)c1cccc(CNc2nc(Nc3ccc4c(c3)CCC(=O)N4)ncc2C(F)(F)F)c1	61	0	0	0	1	0	0	0	0	0
Cl.N#CCc1ccc(Nc2nccc(Nc3ccc(Oc4ccccc4)cc3)n2)cc1 [GW639905]	0	8	33	5	1	9	0	0	0	0
Cl.O=C(Nc1ccc(Oc2ccc3[nH]c(NC(=O)c4ccco4)nc3c2)cc1)Nc1cc(C(F)(F)F)ccc1F [GW683134]	6	0	44	4	91.8	95.2	20	93.6	48	96.4
Cc1cccc(Nc2nc(N[C@H]3CCCC[C@H]3N)ncc2C(N)=O)c1.Cl [GSK986310]	37	24	38	22	26	11	58	6	2	6
O=C(Nc1n[nH]c2nc(-c3ccccc3O)ccc12)C1CC1 [SB-711880]	56	14	27	0	0	4	30	0	5	0
CC(C)c1nc(-c2ccc(F)c(NS(=O)(=O)c3c(F)cccc3F)c2)c(-c2ccnc(Nc3ccc(N4CCOCC4)nc3)n2)s1 [GSK1804250]	0	2	82	67	96.2	17	31	30	1	50
COc1ccc(NC(=O)c2ccoc2)cc1-c1ccc(C(=O)NCC2CC2)cc1 [GW810437]	8	21	0	0	0	0	15	0	0	0
CCn1cnc2c(NCc3ccccc3)ncnc21 [SKF-96418]	37	15	0	0	0	0	0	7	0	0
N#Cc1cnc2cc(-c3cnc(CNCCN4CCOCC4)s3)ccc2c1Nc1ccc(Oc2ccccc2)cc1 [GW664114]	5	14	98.1	0	8	0	10	11	0	19
COc1cc(Nc2ccnc3cc(-c4ccncc4)ccc23)cc(OC)c1OC.Cl [GW494610]	0	4	58	0	96.9	83	48	48	37	0

SMILES	%Inh [1] [%]	%Inh [2] [%]	%Inh [3] [%]	%Inh [4] [%]	%Inh [5] [%]	%Inh [6] [%]	%Inh [7] [%]	%Inh [8] [%]	%Inh [9] [%]	%Inh [10] [%]
CN(C)CCOc1ccc(-c2cc(-c3ccc(Cl)c(O)c3)c(-c3ccncc3)[nH]2)cc1.Cl.Cl [SB-684387]	30	18	38	31	51	16	19	10	0	32
CCNC(=O)/C=C/c1n[nH]c2cc(Sc3ccccc3C(=O)NC)ccc12	0	7	23	29	9	7	0	5	42	16
O=C(Nc1n[nH]c2nc(-c3ccccc3)ccc12)C1CC1 [SB-708999]	0	12	1	0	15	15	0	0	2	0
Cc1ccc(O)cc1Nc1ccnc2ccc(C(C)(C)C)cc12 [GW856805]	19	19	37	44	99	92.9	71	91.3	99.3	79
Cc1nn2c(=O)cc(N3CCO[C@H](C)C3)nc2n1Cc1cccc(Cl)c1Cl [GSK2373693]	11	12	28	1	1	21	0	0	0	0
Fc1cc(Cl)ccc1Nc1ccnc2cc(-c3ccc(CN4CCOCC4)o3)ccc12 [GW560109]	7	13	71	10	94.5	34	32	41	0	65
COc1ccc(C)c(Nc2ccnc(Nc3ccc(-c4cnc[nH]4)cc3)n2)c1.Cl [GW784041]	0	0	28	0	62	45	3	31	4	12
COc1cccc(NC(=O)NCCNc2ccnc(Nc3ccc(F)cc3)n2)c1 [GSK1379879]	25	0	43	0	52	27	0	0	0	0
Nc1ncc(-c2cn[nH]c2)c2scc(-c3ccc4c(c3)CCN4C(=O)Cc3ccccc3)c12 [GSK2593067]	0	7	25	48	26	0	0	0	0	12
Cn1cc(-c2ccc3c(c2)CCN3C(=O)Cc2cc(F)cc(F)c2F)c2c(N)ncnc21 [GSK2634140]	4	5	16	80	4	9	0	6	0	1
O=C(Nc1c(F)cccc1F)c1cc(C(=O)c2ccccc2F)c[nH]1 [GSK1326180]	17	12	26	0	0	11	0	9	0	2
COC(=O)Nc1nc2ccc(Oc3ccc(NC(=O)Nc4cc(C(F)(F)F)ccc4F)cc3)cc2[nH]1.Cl [GW654607]	42	13	29	26	90.9	98	39	96.8	66	97.7
O=C(O)C(F)(F)F.O=c1[nH]ccc2nc(N[C@@H]3CCNC3)nc(Nc3cc(Cl)cc(Cl)c3)c12 [GSK2188764]	21	36	25	18	6	0	72	0	0	0
CCNc1nccc(-c2c(-c3ccc(F)cc3)ncn2C2CCN(C)CC2)n1	0	100	0	0	0	0	0	5	0	0
Cc1ccc(NC(=O)c2cccc(N3CCCCC3)c2)cc1-c1ccc(C(=O)NCC2CC2)cc1 [GSK1917008]	0	18	35	8	18	33	4	37	3	34
CC(C)NCC(Cc1ccccc1)NC(=O)c1cc(Br)c(-c2ccnc3[nH]ccc23)s1.Cl.Cl (stereo not drawn) [GSK1383281]	29	33	26	0	6	0	8	0	0	0
